# An excerpt weighted towards active compounds, which were near 12% of everything screened.
# AmpC inh detg = blocks E. coli AmpC beta-lactamase in detergent assay. Potency, µM (doses to about 114 µM), inactives show at the top dose activity change, negative = inhibition, usual class: inhibitors. AmpC hydrolysis of nitrocefin, absorbance 480 nm, 0.01% Triton. 0.041% of 370,000 active. P00811;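 also: 0% = no-compound wells and -100% = no-enzyme wells; nearly all actives have a fitted effect of over 25% in size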
# Target sequence (P00811 whole entry, looked up): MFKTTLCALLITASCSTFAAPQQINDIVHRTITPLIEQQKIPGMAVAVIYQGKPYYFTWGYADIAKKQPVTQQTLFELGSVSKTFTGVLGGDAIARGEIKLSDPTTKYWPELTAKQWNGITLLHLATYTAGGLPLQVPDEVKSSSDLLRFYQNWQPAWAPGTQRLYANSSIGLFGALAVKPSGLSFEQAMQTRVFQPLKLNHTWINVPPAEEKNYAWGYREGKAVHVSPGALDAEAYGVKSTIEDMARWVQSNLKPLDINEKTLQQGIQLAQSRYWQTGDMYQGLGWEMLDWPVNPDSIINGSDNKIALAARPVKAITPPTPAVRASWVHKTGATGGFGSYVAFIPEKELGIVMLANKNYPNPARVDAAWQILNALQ
#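 20 mM phosphate pH 7.0 + 0.01% (detergent screen) or 0.0001% Triton X-100; 5.3 nM AmpC reagent; cpd preinc 15 min RT; nitrocefin (800 uM stock) to start; A480 q20 s × 4 min; Activity was normalised to no-enzyme and no-compound control wells.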
# AmpC no deterg = blocks E. coli AmpC beta-lactamase in detergent-free assay; P00811; AmpC nitrocefin hydrolysis, absorbance 480 nm, 0.0001% Triton; Potency, µM (top dose mostly 57.1 µM), inactives show at the top dose activity change, negative = inhibition, usual class: inhibitors; 0.52% of 330,000 active; AID 485341;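 also: plate controls were no compound for no effect and no enzyme for full effect; nearly all actives have a fitted effect of over 20% in size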
#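 20 mM phosphate pH 7.0 + 0.01% (detergent screen) or 0.0001% Triton X-100; 5.3 nM AmpC reagent; cpd preinc 15 min RT; nitrocefin (800 uM stock) to start; A480 q20 s × 4 min; Activity was normalised to no-enzyme and no-compound control wells.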
# Pf growth 48h = P. falciparum growth inhibition at 48 hours (one generation) | P. falciparum luciferase growth in erythrocytes, 48 h | Potency, µM (titrated, usually from 28.7 µM), for the others: at the highest dose activity change, negative = inhibition, hits mostly inhibitors | 5.9% of 310,000 active | AID 504832; also: % is scaled to controls: 0 for no effect and ±100 for the full control effect
#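 Read-out is firefly luciferase luminescence from an integrated reporter in P. falciparum, so falling signal marks reduced parasite growth. Infected erythrocytes were at 2% hematocrit and 0.1% parasitemia (final) in Albumax-supplemented RPMI 1640.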
# Pf growth 96h = inhibits malaria parasite growth, 96 h | 6.9% of 320,000 active | P. falciparum luciferase reporter growth, 96 h | Potency, µM (doses to about 28.7 µM), for inactives: at the highest dose activity change, negative = inhibition, most hits filed as inhibitors; also: % is scaled to controls: 0 for no effect and ±100 for the full control effect
#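 Parasite growth measured via integrated firefly luciferase reporter in P. falciparum. Infected erythrocytes at 2% hematocrit, 0.05% parasitemia final were treated 96 hours at 37 C under 5% CO2, and luminescence was read.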
# SARS PLP yeast = blocks SARS-CoV papain-like protease in a yeast assay; S. cerevisiae expressing SARS-CoV PLpro, growth rescue; Potency, µM (titrated, usually from 32.9 µM), for the others: top-dose activity, positive = growth rescue, most hits filed as activators; 0.19% of 330,000 active; AID 485353; calls by dose curve; also: 0% is about no effect; nearly all actives have a fitted effect of over 55% in size
# Sm TGR inh = S. mansoni TGR enzyme inhibition. 3% of 360,000 active. purified TGR, DTNB reduction, TNB absorbance 405 nm. AID 485364. Potency, µM (highest dose often 114 µM), without a hit: at the top dose activity change, negative = inhibition, usual class: inhibitors; also: % is scaled to controls: 0 for no effect and ±100 for the full control effect; nearly all actives have a fitted effect of over 60% in size
#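 First, TGR (20 nM dispensed) and NADPH were mixed with compound. Second, a 15 min room-temperature incubation followed. Third, further NADPH and then DTNB were added to start the reaction. Finally, TNB absorbance was monitored kinetically.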
# The depositor's hits bear a star; ? = inconclusive; · = no result given; [ ] = dose if it differs, or a comment. Unless noted, calls follow the shape of the dose curve; as a rule, active = well fitted curve in the direction sought with a large enough effect; inconclusive = small, poorly fitted or top-dose-only effect, or another doubt; inactive = no such curve, though single readings can be large; an effect the other way counts as inactive or inconclusive. Potency is read from the fitted curve at half-maximal effect.
SMILES,AmpC inh detg,AmpC no deterg,Pf growth 48h,Pf growth 96h,SARS PLP yeast,Sm TGR inh
Cc1c(C(=O)N2CCC(C)CC2)c(S(=O)(=O)N2CCN(c3ccc(Cl)cc3)CC2)c(C)n1C,-2.0%,·,·,·,·,0.2%
CCN1C(=O)[C@@H]2[C@@H](c3ccc(-c4ccc(Cl)c(Cl)c4)c(OC)c3)N3CCCC[C@@]3(C(=O)OC)[C@@H]2C1=O,-3.7%,-4.3%,2.62µM*,?,-10.4%,-3.3%
CCc1cc(C(=O)Nc2cc(S(=O)(=O)N(CC)CC)ccc2N2CCN(C)CC2)sc1C,-9.8%,149.7%,?,2.62µM*,-3.6%,-14.3%
Cc1ccc2c(c1)C(=C(C#N)C#N)C(=O)N2CCN1CCOCC1,-4.0%,13.9%,-5.3%,-4.5%,-4.3%,3.16µM*
CCOC(=O)CC(NC(=O)CCc1c(C)nc2c(c1C)c(=O)n(C)c(=O)n2C)c1ccc(OCC)c(OC)c1 (configuration not stated),12.5%,·,·,·,·,2.4%
Cc1onc(-c2c(F)cccc2Cl)c1C(=O)Nc1cccc(S(=O)(=O)NCc2ccco2)c1,0.8%,-25.7%,-26.0%,?,-3.9%,28.2µM*
Cc1csc(NC(=O)c2cnccn2)n1,-2.6%,-3.7%,141.8%,·,-1.4%,-7.2%
O=C(Nc1sc2c(c1C(=O)NCC1CCCO1)CCC2)c1cc(=O)c2cc(Cl)ccc2o1 (configuration not stated),9.0%,·,·,·,·,6.4%
Cc1onc(-c2c(Cl)cccc2Cl)c1C(=O)NCc1ccccn1,1.2%,-21.8%,-17.8%,2.08µM*,1.8%,10.7%
O=C(NCc1cccnc1)c1ccc([N+](=O)[O-])o1,7.3%,-5.5%,4.15µM*,?,0.1%,?
Cc1ccccc1Nc1nnc(SCC(=O)c2c(N)n(C)c(=O)n(C)c2=O)s1,6.6%,-23.5%,5.22µM*,?,-1.1%,-3.3%
CC(=O)Nc1ccc(N/C(=N\S(=O)(=O)c2ccccc2)c2ccccc2)cc1,?,-17.7%,-6.0%,?,2.7%,3.1%
CC1Oc2ccccc2OC1C(=O)Nc1ccccn1 (configuration not stated),?,-4.9%,5.86µM*,10.2%,14.6%,-20.8%
O=C1C=C(c2ccc(F)c(Cl)c2)C[C@@H](c2ccc(F)cc2)C1,-5.2%,-20.9%,17.5%,-1.4%,-4.9%,2.4%
O=C(NCc1cccnc1)C(=O)Nc1ccc2c(c1)OCO2,0.9%,-8.5%,54.7%,?,0.6%,-1.8%
COc1cccc(NC(=O)CCc2nnc3ccc(N4CCN(c5cccc(OC)c5)CC4)nn23)c1,3.5%,-11.2%,?,?,0.1%,0.4%
O=[N+]([O-])c1cnn(-c2nc(-c3cccs3)cc(C(F)(F)F)n2)c1,-18.8%,46.3%,10.4µM*,?,-1.6%,0.3%
CNC(=O)c1[nH]cnc1C(=O)Nc1ccccn1,-7.5%,-10.1%,25.5%,-13.9%,0.1%,·
NC(=O)CSC1=N/C(=C\c2ccco2)C(=O)N1c1ccc(OC(F)F)cc1,?,-38.1%,?,-0.4%,-1.0%,44.7µM*
CCCCNC(=O)CCCN1C(=O)c2ccccc2Sc2ncccc21,12.0%,·,·,·,·,2.0%
Cc1cccc[n+]1C1C(c2ccccc2)C(C#N)=C(C(=C=[N-])C#N)NC1(O)C1CC1 (configuration not stated),-0.6%,-31.0%,?,?,1.3%,5.62µM*
Cc1nnc(C)n1N,?,-19.7%,172.5%,26.3%,0.8%,0.4%
COc1ccc(-c2noc(-c3ccc(NCc4ccco4)c([N+](=O)[O-])c3)n2)cc1OC,-1.6%,·,·,·,·,3.5%
COc1ccc(CNC(=O)CN2CCC(NC(=O)c3ccc(OC)cc3)CC2)cc1,-4.2%,15.0%,-7.7%,0.1%,16.9%,2.0%
CC(=O)Nc1cc2c(cc1NC(=O)Cn1nc(-c3ccccc3)ccc1=O)OCCO2,3.0%,5.9%,-23.5%,-13.0%,13.0%,10.4%
SMILES,AmpC inh detg,AmpC no deterg,Pf growth 48h,Pf growth 96h,SARS PLP yeast,Sm TGR inh
CCCc1cc(=O)n2[nH]c(C)c(-c3ccc(OC)cc3)c2n1,-9.2%,-33.3%,55.5%,?,3.7%,4.7%
CCC(C)S(=O)(=O)c1oc(-c2cccs2)nc1S(=O)(=O)c1ccccc1 (configuration not stated),-4.7%,·,·,·,·,0.708µM*
COc1cc(/C=N/NC(=O)c2ccc(CN3C(=O)c4cccc5cccc3c45)cc2)cc(OC)c1O,9.0%,48.1%,8.28µM*,?,-1.9%,0.4%
Cc1cc2nc3c(nc2cc1C)C(O)=C3O,2.0%,-19.2%,11.1%,27.3%,1.4%,14.1µM*
O=C(CN1C(=O)c2cccc([N+](=O)[O-])c2C1=O)OCC(=O)N1CCCCC1,0.0%,7.8%,31.1%,2.7%,-0.3%,-15.7%
COC(=O)c1c(NC(=O)CN2CCC3(O)CCCCC3C2c2cc(OC)ccc2OC)sc(C)c1C (configuration not stated),-10.1%,-1.2%,?,10.4µM*,-36.3%,0.3%
O=C(N/N=C/c1cc([N+](=O)[O-])ccc1O)c1ccncc1,-5.1%,-6.1%,8.28µM*,?,0.2%,-3.1%
CC(C)c1ccc(NCCC(=O)c2ccc(Br)cc2)cc1,?,-13.5%,0.6%,9.28µM*,16.0%,?
Cc1ccc(C(=O)N2CCCC(C(=O)c3ccc(Cl)cc3C)C2)cn1 (configuration not stated),-8.6%,55.5%,5.7%,?,-3.9%,1.3%
COc1cccc(-c2nc(CS(=O)(=O)CC(=O)Nc3ccc(C(C)=O)cc3)c(C)o2)c1,-2.9%,0.3%,-14.2%,0.2%,-3.8%,-29.9%
COc1ccc(OC)c(-c2cnc(OC(C)(C)C)nc2OC(C)(C)C)c1,-13.8%,13.3%,11.7µM*,10.4µM*,3.6%,1.2%
COc1ccc(N=Cc2nc(-c3ccccc3)oc2OC(=O)c2ccccc2)cc1,?,-21.4%,139.9%,242.8%,-14.4%,-26.9%
CN(C)C(CNC(=O)CCc1nc2sc3c(c2c(=O)[nH]1)CCCC3)c1ccccc1 (configuration not stated),?,47.6%,?,?,1.5%,-1.7%
COc1ccc(C)cc1N(C(=O)c1ccccc1)c1nc2ccccc2s1,?,-19.0%,11.7µM*,13.1µM*,-27.4%,-0.6%
CCOC(=O)/C=C/S(=O)(=O)c1ccc(NC(C)=O)cc1,?,-13.5%,-28.9%,·,-7.2%,0.316µM*
Cc1nn(C(C)C)c(C)c1CN1CCCC(C(=O)c2cccc(OC(C)C)c2)C1 (configuration not stated),3.5%,79.3%,?,11.7µM*,-1.7%,0.0%
CN(C(=O)c1cccc(N2C(=O)C3CC=CCC3C2=O)c1)C1CCCCC1 (configuration not stated),-6.2%,-48.5%,?,10.4µM*,-8.1%,0.5%
CC(C)N1CCC(N2CCN(Cc3ccc(-c4ccc(Cl)cc4)o3)CC2CCO)CC1 (configuration not stated),4.2%,44.0%,2.33µM*,?,2.4%,12.6µM*

# High-throughput results from PubChem BioAssay.
